# IMPase Li cell: cell-permeable IMPase inhibitors with lithium potentiation; CHO-M1 cells, IP1 TR-FRET (IP-One), carbachol + lithium; Potency, µM (titrated, usually from 59.4 µM), inactives show top-dose activity, negative = IMPase inhibition, actives largely listed as inhibitors; AID 1457; actives 0.35% (n = 210,000); active means well fitted curve in the direction sought with a large enough effect; inconclusive means small, poorly fitted or top-dose-only effect, or another doubt; inactive means no such curve, though single readings can be large; an effect the other way counts as inactive or inconclusive;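 further: IP1 builds up when IMPase is blocked and the TR-FRET signal falls; potency means the concentration at half of the fitted maximal effect; plate controls were basal vehicle for no effect and high inhibitor control for full effect; nearly all actives have a fitted effect of over 50% in size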
#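 CHO cells stably expressing M1 receptor (2000/well, cultured 16–30 h) treated 30 min at 37C with compound plus low lithium. Cytosolic IP1 by TR-FRET (665/620 ratio and 620 channel) after 10 min lysis; AC50 by Hill fit.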
# PNC assembly inh: blocks assembly of the perinucleolar compartment | PC3M PTB-GFP, PNC prevalence imaging, 16 h; hits give low values | activity change (PNC), negative = inhibition, % at 10 µM | actives 3.1% (n = 140,000) | AID 2417;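 active means readout at or below -70, meaning at least 70% loss of cells showing the perinucleolar compartment, a nuclear body marking cancer cells; inconclusive means readout between -30 and a set limit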;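 further: plate controls were DMSO wells for no effect and camptothecin positive control wells for full effect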
#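 PC3M cells stably expressing PTB-GFP, 750–1000 cells/well, treated 16 h at 37 °C with compound (23 nl of library stock), in duplicate. After paraformaldehyde fixation and Hoechst stain, imaged at 20x; PNC prevalence scored by image analysis.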
# ALDH1A1 inh: blocks purified human ALDH1A1 activity; P00352; Purified ALDH1A1, NADH fluorescence, propionaldehyde substrate; Potency, µM (titrated, usually from 75.3 µM), without a hit: top-dose activity, negative = inhibition, most hits filed as inhibitors; actives 7.3% (n = 220,000); AID 1030;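 further: potency means the concentration at half of the fitted maximal effect; plate controls were no enzyme wells and a reference inhibitor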
# Target sequence (P00352 whole entry, looked up): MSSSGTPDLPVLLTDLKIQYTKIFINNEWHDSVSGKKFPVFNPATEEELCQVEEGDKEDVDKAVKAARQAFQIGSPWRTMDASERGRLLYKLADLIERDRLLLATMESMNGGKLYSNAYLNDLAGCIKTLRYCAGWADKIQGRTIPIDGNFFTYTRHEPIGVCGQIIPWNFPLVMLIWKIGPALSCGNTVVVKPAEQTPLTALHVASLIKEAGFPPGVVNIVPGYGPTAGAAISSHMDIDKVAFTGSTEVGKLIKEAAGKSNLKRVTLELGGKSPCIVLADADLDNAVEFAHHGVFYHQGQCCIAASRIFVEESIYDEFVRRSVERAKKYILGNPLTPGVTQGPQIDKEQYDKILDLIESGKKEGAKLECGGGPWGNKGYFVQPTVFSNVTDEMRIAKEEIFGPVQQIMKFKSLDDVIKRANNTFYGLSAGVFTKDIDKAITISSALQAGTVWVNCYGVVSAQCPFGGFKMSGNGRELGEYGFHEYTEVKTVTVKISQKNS
# HPGD block: inhibitors of human 15-hydroxyprostaglandin dehydrogenase (HPGD) | P15428 | Potency, µM, for inactives: at the highest dose activity change, negative = inhibition, hits mostly inhibitors | actives 4.3% (n = 150,000) | purified HPGD, NADH fluorescence kinetic, PGE2 substrate; further: potency means the concentration at half of the fitted maximal effect
# Target sequence (P15428 whole entry, looked up): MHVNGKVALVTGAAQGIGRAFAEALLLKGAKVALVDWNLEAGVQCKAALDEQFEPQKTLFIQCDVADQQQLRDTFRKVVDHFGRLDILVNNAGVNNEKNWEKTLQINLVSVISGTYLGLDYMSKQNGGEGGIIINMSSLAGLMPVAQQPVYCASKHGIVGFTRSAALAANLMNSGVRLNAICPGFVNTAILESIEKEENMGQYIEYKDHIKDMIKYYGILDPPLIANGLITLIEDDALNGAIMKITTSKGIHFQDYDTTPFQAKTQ
#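 20 nM HPGD preincubated 15 min at room temperature with compound in 50 mM Tris-HCl pH 8, 0.01% Tween 20. Started with 1 mM NAD+ and 30 uM prostaglandin E2; NADH fluorescence (360/450 nm) read 5 times over 30-s intervals, last minus first.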
# 12-hLO inh: inhibitors of human 12-lipoxygenase (ALOX12); Potency, µM (top dose mostly 57.1 µM), inactives show at the highest dose activity change, negative = inhibition, usual class: inhibitors; P18054; actives 0.12% (n = 150,000); purified 12-hLO, xylenol orange hydroperoxide absorbance; active means well fitted curve in the direction sought with a large enough effect; inconclusive means small, poorly fitted or top-dose-only effect, or another doubt; inactive means no such curve, though single readings can be large; an effect the other way counts as inactive or inconclusive; further: potency means the concentration at half of the fitted maximal effect; nearly all actives have a fitted effect of over 55% in size
#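 Purified human 12hLO (150 nM), preincubated 15 min with compound, then 40 uM arachidonic acid for 30 min, room temperature, Hepes pH 7.0 with 0.01% Triton X-100. Hydroperoxide detected by ferrous iron/xylenol orange; 573/405 nm absorbance ratio gives reaction progress.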
# IMPase cell inh: IMPase inhibition in cells; AID 901; inhibition (IP1 accumulation), % at 46.1 µM; CHO-M1 cells, IP1 accumulation, HTRF TR-FRET ratio; 120,000 tested, under 10 active; active means well fitted curve in the direction sought with a large enough effect in the signal ratio, not every such curve was filed as active; inconclusive means small, poorly fitted or top-dose-only effect, or a change in a side signal; inactive means no such curve, though single readings can be large or run the other way; the % refers to the signal ratio;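 further: cells stimulated with carbachol in lithium chloride buffer; plate controls were DMSO basal wells for no effect and reference inhibitor wells for full effect; higher means more IMPase inhibition seen as more IP1 and lower FRET ratio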
#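 Elevated IP1 in lysates lowers TR-FRET signal (665/620 ratio and 620 channel reported). Cells were CHO-M1, given carbachol (50 uM as added) plus 50mM LiCl, pH 7.4, 30 min, 37C; compounds titrated up to 46 uM; AC50 by Hill equation.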
# * hit, by the source's call; u = inconclusive; x = no result given; [ ] = another dose, or the depositor's remark. A selection: hits, their analogues and other compounds. The true share with any hit is near 11%. Unless noted, the call rests on the fitted dose curve; in most records, active means well fitted inhibition curve with a large enough effect (not every such curve was filed as active); inconclusive means small, poorly fitted or top-dose-only effect, or another doubt; inactive means no such curve, though single readings can be large or run the other way. Unless noted, on the % scale 0 is the no-effect control and ±100 the full control effect.
SMILES,IMPase Li cell,PNC assembly inh,ALDH1A1 inh,HPGD block,12-hLO inh,IMPase cell inh
Cc1ccc(CSc2nc3c(cc2C#N)CCC3)cc1,-5.4%[38.3 µM],10.7,7.2%,-1.6%,-1.8%,-11.7
COC(=O)CC[C@@H](C)C1CC[C@H]2[C@H]3CC[C@H]4C[C@@H]5CCC4(C)[C@@]3(O5)[C@@H](Br)[C@@H](Br)[C@@]12C (some centres undefined),1.7%,x,20.1%[13.5 µM],-3.9%,x,x
Cc1ccc(-n2c(C)cc(C(=O)CN3CCCCC3)c2C)cc1,12.7%,u,-24.2%,12.6µM*,-2.2%,x
O=C(Cn1cc(C(F)(F)F)cc(Cl)c1=O)Nc1cccc(Cl)c1,10µM*,u,u,u,-0.1%,4.1
CCn1c(SCC(=O)N/N=C/C=C/c2ccco2)nnc1-c1ccc(OC)cc1,-2.1%,u,-2.1%,31.6µM*,-21.3%,10.9
Cc1ccc(N=C2NC(=O)/C(=C/C=C/c3ccco3)S2)cc1,4.2%,22.0,4.47µM*,-22.5%,-29.0%,x
O=C(O)CCC(=O)Nc1ccc(N2CCCCCC2)cc1,71.1%[38.3 µM],16.4,11.2µM*,-15.7%,-16.7%,34.9
O=C(c1ccc2c(c1)OCO2)N1CCCC1,-12.6%[38.3 µM],-14.8,u,u,7.2%,-1.3
CCCC(=O)Nc1ccc2c(c1)C(=O)N(CCC(=O)O)C2=O,-17.6%[38.3 µM],31.6,u,u,3.4%,-5.3
c1ccc(CCc2nn3c(Cc4ccccc4)nnc3s2)cc1,22.3%[38.3 µM],-13.1,8.91µM*,11.2µM*,-1.7%,0.1
Cc1[nH]n(-c2cccc3ccccc23)c(=O)c1/C=N/c1sc2c(c1C#N)CCC2,5.8%[38.3 µM],30.9,5.01µM*,u,-15.8%,6.6
COc1cc(OC)cc(C(=O)NC2CCN(Cc3nnnn3Cc3ccc(F)cc3)CC2)c1,16.3%,x,-11.7%,x,x,x
O=C(COC(=O)CCSc1ccc(Cl)cc1)NCc1ccccc1,5.3%,u,1.9%,-5.7%,-2.4%,x
CCNC(=O)CCCOc1ccc(Cl)cc1Cl,-17.0%[38.3 µM],-1.4,1.1%,14.1µM*,0.2%,2.3
COc1cc(C/C=C\c2ccccc2)c(OC)cc1O,11.0%,x,25.1µM*,-20.5%,x,x
IC(I)I,4.6%,x,12.6µM*,-13.4%,-0.4%,x
CSCCC(NS(=O)(=O)c1ccccc1F)C(=O)OCc1ccccc1Cl (centres undefined),1.8%,1.2,15.8µM*,-13.0%,0.4%,x
Cc1ccc(NC(=O)/C=C\C(=O)NCC(=O)O)cc1,2.4%,x,28.2µM*,x,x,x
CCOC(=O)N1CCC(Nc2ncnc3c2cnn3-c2ccc(C)cc2C)CC1,27.8%[38.3 µM],-20.8,u,-12.4%,-3.9%,6.8
N=C1C(c2nc3ccccc3[nH]2)=C(O)CN1c1ccc(CC(=O)O)cc1,29.7%[38.3 µM],-23.7,23.8µM*,-21.8%,-2.9%,8.7
O=S(=O)(c1ccccc1)N1CCC[C@@]2(CCN(c3ccncc3)C2)C1,15.0%,x,5.3%,5.6%,-1.9%,x
O=S(=O)(c1ccccc1)c1nc(-c2ccco2)oc1NCc1cccnc1,-0.7%[38.3 µM],18.4,u,-13.3%,-2.2%,-2.6
Cc1cc(S(=O)(=O)N2CCC(N3CCCCC3)CC2)ccc1-n1cnnn1,-0.4%,-29.7,0.0282µM*,-12.1%,-3.3%,x
Cc1cc(NS(=O)(=O)N(C)C)ccc1C(C)C,25.3%[38.3 µM],20.9,u,15.8µM*,4.0%,-4.3
Cc1ccccc1N=Cc1cccc(O)c1O,-6.7%,u,5.01µM*,-7.0%,-27.1%,x
SMILES,IMPase Li cell,PNC assembly inh,ALDH1A1 inh,HPGD block,12-hLO inh,IMPase cell inh
COc1ccccc1CNc1cc(-c2cccc(NS(C)(=O)=O)c2)ncn1,-4.2%,x,-2.2%,-23.5%,2.8%,x
CC1(C)Cc2nc3oc4c(N(CCO)Cc5ccccc5)ncnc4c3cc2CO1,-7.5%[38.3 µM],-21.9,u,u,1.4%,14.0
Cc1cccc(N(CC(=O)N(C)Cc2ccccc2)S(=O)(=O)c2ccccc2)c1C,x,x,x,x,x,0.7
Cc1ccc2oc3c(c(=O)c2c1)C(c1ccccc1F)N(CCCN1CCOCC1)C3=O (centres undefined),x,x,x,x,x,-2.5
CC(=O)c1sc(NC(=O)c2ccccc2)nc1-c1ccccc1,12.1%,x,u,x,x,x
Cc1nc2cc(F)ccc2n1C1CCN(C(=O)c2c(F)cccc2F)CC1,20.7%,x,u,x,x,x
COc1ccc(N2CSC3=C(C#N)C(c4cccc(OC)c4OC)CC(=O)N3C2)cc1 (centres undefined),-13.1%[38.3 µM],12.3,12.6µM*,8.91µM*,-25.6%,-29.2
O=C(O)c1cccc(N/N=C/C2=C(Cl)c3cc(Cl)ccc3SC2)c1,9.2%,x,20µM*,x,x,x
Cc1ccc(O)c(C(=O)CC(=O)c2cccc(F)c2)c1,10.4%[38.3 µM],u,-8.2%,22.4µM*,-28.0%,-5.6
O=C(NCc1ccco1)c1ccc(CNc2c(N3CCCCC3)c(=O)c2=O)cc1,8.0%,34.5,8.5%,14.1µM*,-2.1%,x
N[C@H](CO)Cc1cnc[nH]1,9.2%,x,-6.2%,2.3%,0.0%,-1.8
COCCCn1cnnc1SCC(=O)Nc1ccc(S(=O)(=O)N2CCCC2)cc1,16.9%[38.3 µM],32.8,11.2µM*,-7.3%,1.6%,17.1
N#Cc1c(NC(=O)CSc2nnc(-c3ccco3)n2-c2ccccc2)sc2c1CCC2,22.5%[38.3 µM],u,-14.7%,-13.3%,0.1%,1.4
CC(NC(=O)c1ccccc1NC(=O)c1ccccc1)C(=O)N1CCOCC1 (centres undefined),-4.8%,-96.6*,-12.8%,0.2%,0.4%,x
Cc1ccc(C(=O)C(C)CN2CCCCC2)cc1 (centres undefined),12.7%,x,-10.9%,-7.6%,1.7%,x
COc1ccc(C2NC(=S)NC(O)(C(F)(F)F)C2C(=O)c2cccs2)cc1 (centres undefined),12.8%,17.2,10µM*,2.0%,0.0%,x
Oc1cccc(/C=N/N(Cc2ccccc2)c2ccccc2)c1,13.7%,x,-12.7%,x,x,x
O=C(NC1CCCc2ccccc21)c1ccc(CNc2c(N3CCOCC3)c(=O)c2=O)cc1 (centres undefined),6.2%,31.3,0.5%,-9.6%,-1.8%,-8.4
O=C(Nc1cccnc1)c1ccc2c(c1)C(=O)N(CC1CCCO1)C2=O (centres undefined),0.6%,x,u,x,x,x
Cc1ccc2oc3c(c(=O)c2c1)C(c1ccccc1F)N(CCCN(C)C)C3=O (centres undefined),x,x,x,x,x,15.0
C[C@@H]1CN(Cc2nc(-c3cccs3)no2)C[C@H](C)O1,-1.4%,x,-5.4%,x,x,x
Cc1ccc2c(c1)nnn2C1CCN(C(=O)C2CCCCC2)CC1,11.6%[38.3 µM],u,7.94µM*,-4.9%,-3.5%,-4.7
O=c1cc(-c2ccc(O)cc2)oc2cc(OC3OC(CO)C(O)C(O)[C@H]3O[C@@H]3OC[C@@](O)(CO)C3O)cc(O)c12 (some centres undefined),4.8%,x,-6.4%,-23.5%,-0.5%,x

# Bioassay records: PubChem, National Center for Advancing Translational Sciences (NCATS)
